We go through 20 compounds from PubChem BioAssay (Tox21).

Experiment [1] in a line: qHTS assay to identify small molecule antagonists of the glucocorticoid receptor (GR) signaling pathway - cell viability counter screen (AID 720693). Note: nearly all actives have a fitted effect of over 55% in size. Background: Quantitative high-throughput screening tests each substance at several concentrations.
A short description of experiment [2]: qHTS assay for identifying genotoxic compounds that show differential cytotoxicity against isogenic chicken DT40 cell lines with known DNA damage response pathways - Rev3 mutant cell line (AID 743014). Note: nearly all actives have a fitted effect of over 55% in size. Note: potency is the fitted concentration of half-maximal effect.
Experiment [3] is described as follows: qHTS assay to identify small molecule antagonists of the androgen receptor (AR) signaling pathway - cell viability counter screen (AID 743033; note: nearly all actives have a fitted effect of over 45% in size; note: potency is the fitted concentration of half-maximal effect).
Experiment [4] is described as follows: qHTS assay to identify small molecule antagonists of the thyroid receptor (TR) signaling pathway - cell viability counter screen (AID 743064). Note: nearly all actives have a fitted effect of over 50% in size. Note: potency is the fitted concentration of half-maximal effect. The gist of the method: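 GH3.TRE-Luc cells, 4 h pre-plating; cpd + T3 1 nM final; 37 °C 23.5 h; CellTiter-Fluor 30 min; fluorescence read.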
The nature of experiment [5]: qHTS assay to identify small molecule antagonists of the estrogen receptor alpha (ER-alpha) signaling pathway - cell viability counter screen (AID 743074; calls by dose curve; note: nearly all actives have a fitted effect of over 45% in size).
Experiment [6] is described as follows: qHTS assay to identify small molecule antagonists of the estrogen receptor alpha (ER-alpha) signaling pathway using the BG1 cell line - cell viability counter screen (AID 743081).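 Note: compound given together with 17beta-estradiol as the ER stimulus; nearly all actives have a fitted effect of over 45% in size.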
The target of experiment [7] is Aromatase (Homo sapiens) (UniProt P11511). The experiment can be described thus: qHTS assay to identify aromatase inhibitors (AID 743083). Note: nearly all actives have a fitted effect of over 55% in size. Note: potency is the fitted concentration of half-maximal effect.
In experiment [8] the target is Androgen receptor (Homo sapiens) (UniProt P10275). The experiment can be described thus: qHTS assay to identify small molecule antagonists of the androgen receptor (AR) signaling pathway using the MDA cell line (AID 743042; note: nearly all actives have a fitted effect of over 55% in size). Summed up:
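Antagonist mode: compounds plus R1881 agonist added to MDA-kb2 AR-luc cells, incubated 16 h at 37C. Luciferase reporter luminescence quantified, with multiplexed CellTiter-Fluor readout for cell viability.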

Experiment [9] concerns thyroid hormone receptor (rat, GH3 cells). The experiment can be described thus: qHTS assay to identify small molecule agonists of the thyroid receptor (TR) signaling pathway (AID 743066; calls by dose curve).
The target in experiment [10] is Estrogen receptor (Homo sapiens) (UniProt P03372). Kind of experiment: qHTS assay to identify small molecule antagonists of the estrogen receptor alpha (ER-alpha) signaling pathway (AID 743069; active = well fitted curve in the direction sought with a large enough effect in the signal ratio in the repeat runs, not every such curve was filed as active; the % refers to the signal ratio). Summed up:
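Fluorescence intensity from a beta-lactamase FRET substrate served as the read-out. Cells: HEK293 with stably integrated ER-alpha-UAS-bla reporter. Agonist 17beta-estradiol was co-added with compounds; incubation 18 hr at 37C, substrate 2 hr at room temperature.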

For experiment [11] the target is unchanged. The experiment can be described thus: qHTS assay to identify small molecule agonists of the estrogen receptor alpha (ER-alpha) signaling pathway (AID 743075; calls by dose curve; note: potency is the fitted concentration of half-maximal effect).
The target is the same in experiment [12]. Kind of experiment: qHTS assay to identify small molecule agonists of the estrogen receptor alpha (ER-alpha) signaling pathway using the BG1 cell line (AID 743079). Note: nearly all actives have a fitted effect of over 20% in size. Note: potency is the fitted concentration of half-maximal effect. The following applies: BG1Luc4E2 cells, ERE-luciferase agonist, 22 h; activation: at 70.3 µM (top of the series).
Experiment [13] can be described thus: qHTS assay to identify small molecule antagonists of the estrogen receptor alpha (ER-alpha) signaling pathway using the BG1 cell line (AID 743080; calls by dose curve; note: nearly all actives have a fitted effect of over 25% in size; note: potency is the fitted concentration of half-maximal effect). The gist of the method: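 Antagonist mode: compounds in DMSO were pinned onto BG1-Luc-4E2 cells alongside 17beta-estradiol agonist, incubated 21.5 h, and ERE-driven luciferase measured with ONE-Glo. Cytotoxicity was multiplexed using CellTiter-Fluor fluorescence.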

The nature of experiment [14]: qHTS assay to identify small molecule antagonists of the androgen receptor (AR) signaling pathway using the MDA cell line - cell viability counter screen (AID 743041; note: nearly all actives have a fitted effect of over 45% in size). The gist of the method: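 Using the breast carcinoma line MDA-kb2 AR-luc, test chemicals were co-incubated with R1881 for 16 h; CellTiter-Fluor reagent, added at 15.5 h, provided a fluorescence measure of live cells.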

Experiment [15] is described as follows: qHTS assay for identifying genotoxic compounds that show differential cytotoxicity against isogenic chicken DT40 cell lines with known DNA damage response pathways - Rad54/Ku70 mutant cell line (AID 743015). Note: nearly all actives have a fitted effect of over 60% in size. Note: potency is the fitted concentration of half-maximal effect.
The nature of experiment [16]: qHTS assay to identify small molecule antagonists of the thyroid receptor (TR) signaling pathway (AID 743065). Note: nearly all actives have a fitted effect of over 55% in size. Note: potency is the fitted concentration of half-maximal effect. Summed up: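 Antagonism measured as loss of luciferase signal in GH3 cells stably carrying a TRE-luciferase reporter, co-treated with compound and T3 (1 nM final) for 23.5 h at 37 C. Viability was read in the same well by CellTiter-Fluor.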
Experiment [17] addresses Androgen receptor (Homo sapiens) (UniProt P10275). Kind of experiment: qHTS assay to identify small molecule antagonists of the androgen receptor (AR) signaling pathway (AID 743035; active = well fitted inhibition curve with a large enough effect in the signal ratio in the repeat runs, not every such curve was filed as active; the % refers to the signal ratio). The gist of the method: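 Quantitative HTS of the Tox21 10K library used HEK293 AR-UAS-bla cells stimulated with R1881 alongside compound for 16 h at 37C, followed by beta-lactamase FRET detection (LiveBLAzer B/G, 2 h, RT).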

Experiment [18] has the same target. Kind of experiment: qHTS assay to identify small molecule agonists of the androgen receptor (AR) signaling pathway (AID 743036; active = well fitted activation curve with a large enough effect in the signal ratio in the repeat runs, with a control signal flat, not every such curve was filed as active; the % refers to the signal ratio). Summed up:
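AR-bla HEK293 cells, 2,000/well; 4 h preincubation 37C/5% CO2; compound (DMSO) 16 h at 37C; LiveBLAzer B/G FRET substrate 2 h RT; fluorescence intensity read-out.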

Several values for one entry are separate records, joined by “and”; a condition that tells them apart may be missing. Equal values may be shown once. Records with an inconclusive call do not appear. Activity calls are given as the source filed them. Unless noted, calls come from the whole dose curve; as a rule, active = well fitted curve in the direction sought with a large enough effect in the repeat runs; inconclusive = weak or mixed curves; inactive = no such curve, though single readings can be large; an effect the other way counts as inactive or inconclusive.

Chain of Androgen receptor (Homo sapiens) (P10275 whole entry, looked up): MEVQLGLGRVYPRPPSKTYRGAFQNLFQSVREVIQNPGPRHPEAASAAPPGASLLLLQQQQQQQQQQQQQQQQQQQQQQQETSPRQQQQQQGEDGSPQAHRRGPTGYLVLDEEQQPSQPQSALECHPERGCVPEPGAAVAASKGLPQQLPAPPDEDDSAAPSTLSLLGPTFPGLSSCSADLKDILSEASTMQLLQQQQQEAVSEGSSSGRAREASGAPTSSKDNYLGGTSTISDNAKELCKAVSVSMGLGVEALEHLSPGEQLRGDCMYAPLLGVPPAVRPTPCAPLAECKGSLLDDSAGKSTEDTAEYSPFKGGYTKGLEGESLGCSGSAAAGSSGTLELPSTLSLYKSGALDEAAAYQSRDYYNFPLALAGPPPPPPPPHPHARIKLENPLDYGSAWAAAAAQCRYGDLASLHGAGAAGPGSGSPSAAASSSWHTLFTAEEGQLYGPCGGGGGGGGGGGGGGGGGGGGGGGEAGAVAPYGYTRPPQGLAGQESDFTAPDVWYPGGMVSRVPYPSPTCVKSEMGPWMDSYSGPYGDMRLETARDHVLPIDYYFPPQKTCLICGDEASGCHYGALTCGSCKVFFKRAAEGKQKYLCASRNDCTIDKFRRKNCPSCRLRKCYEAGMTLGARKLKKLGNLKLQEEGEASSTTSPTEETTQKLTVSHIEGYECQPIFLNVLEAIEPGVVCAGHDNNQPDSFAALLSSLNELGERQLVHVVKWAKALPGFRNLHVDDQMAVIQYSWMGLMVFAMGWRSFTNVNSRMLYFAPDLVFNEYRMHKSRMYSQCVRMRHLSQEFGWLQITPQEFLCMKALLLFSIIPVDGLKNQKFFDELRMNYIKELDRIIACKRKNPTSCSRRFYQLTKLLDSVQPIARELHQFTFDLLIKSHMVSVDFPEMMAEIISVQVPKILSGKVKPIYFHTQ
Chain of Aromatase (Homo sapiens) (P11511 whole entry, looked up): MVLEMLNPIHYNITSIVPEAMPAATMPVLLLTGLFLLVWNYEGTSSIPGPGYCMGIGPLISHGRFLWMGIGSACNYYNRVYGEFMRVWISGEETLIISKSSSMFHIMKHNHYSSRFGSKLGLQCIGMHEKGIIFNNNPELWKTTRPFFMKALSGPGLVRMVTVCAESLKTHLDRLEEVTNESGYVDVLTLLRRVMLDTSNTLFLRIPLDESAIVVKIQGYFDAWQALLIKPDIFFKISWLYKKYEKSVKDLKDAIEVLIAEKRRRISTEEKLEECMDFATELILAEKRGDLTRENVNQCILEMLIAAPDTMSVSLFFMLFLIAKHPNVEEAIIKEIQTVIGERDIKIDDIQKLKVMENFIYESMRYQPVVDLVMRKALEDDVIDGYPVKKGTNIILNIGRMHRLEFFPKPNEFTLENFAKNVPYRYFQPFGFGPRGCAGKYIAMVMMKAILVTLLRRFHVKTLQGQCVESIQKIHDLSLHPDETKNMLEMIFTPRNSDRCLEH
Chain of Estrogen receptor (Homo sapiens) (P03372 whole entry, looked up): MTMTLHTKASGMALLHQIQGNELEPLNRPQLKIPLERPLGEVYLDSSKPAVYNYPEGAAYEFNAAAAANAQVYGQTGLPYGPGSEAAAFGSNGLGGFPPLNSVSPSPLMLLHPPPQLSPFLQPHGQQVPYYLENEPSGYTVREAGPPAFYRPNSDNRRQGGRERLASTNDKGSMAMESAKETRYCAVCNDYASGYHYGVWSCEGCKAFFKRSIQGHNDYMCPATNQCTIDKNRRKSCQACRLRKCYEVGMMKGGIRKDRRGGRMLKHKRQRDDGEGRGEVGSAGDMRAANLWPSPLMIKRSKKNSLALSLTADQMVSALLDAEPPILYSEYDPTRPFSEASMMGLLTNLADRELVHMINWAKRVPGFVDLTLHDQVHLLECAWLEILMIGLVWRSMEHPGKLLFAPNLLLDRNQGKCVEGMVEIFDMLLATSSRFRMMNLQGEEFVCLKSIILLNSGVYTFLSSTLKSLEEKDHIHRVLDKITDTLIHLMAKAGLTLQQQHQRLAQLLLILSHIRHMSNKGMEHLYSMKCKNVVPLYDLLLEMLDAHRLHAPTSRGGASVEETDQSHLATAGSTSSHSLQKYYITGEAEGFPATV

For `C(=C\c1ccccc1)/CN1CCN(C(c2ccccc2)c2ccccc2)CC1`, the Potency result in [1], in experiment [2], in experiment [3], in experiment [5], in experiment [6] and in experiment [7] was “inactive” in each case. For the same compound, in experiment [4], the Potency is 12.7 µM (active).
With `COc1ccc(C(=O)c2cccc(O)c2)c(OC)c1`, the Potency result in experiment [1], in experiment [2], in [3], in [8], in experiment [10] and in experiment [5] was “inactive” each time. The Potency entry in experiment [6] and in experiment [7] was “inactive” each time. Also, the outcome in [9] was inactive. The Potency in experiment [11] is 24.5 µM [activator] (active); in experiment [12] it was 6.84 µM (active); in experiment [13], 68.5 µM (active).
As to `CN1CCN(CCCN2c3ccccc3Sc3ccc(S(=O)(=O)N(C)C)cc32)CC1`, the Potency entry in [1], in experiment [2], in [14], in [5], in experiment [6] and in experiment [7] was “inactive” throughout. In experiment [9], the compound was classed as inactive.
As for `CC(=O)CC(c1ccc([N+](=O)[O-])cc1)c1c(O)c2ccccc2oc1=O` (configuration not stated), the Potency entry in experiment [1], in [2], in experiment [15], in experiment [3], in [14] and in experiment [10] was “inactive” in each case. Moreover, the Potency result in [5], in experiment [11], in experiment [12], in experiment [13], in experiment [6] and in [7] was “inactive” each time.
Take `Cc1oncc1C(=O)Nc1ccc(C(F)(F)F)cc1`: the Potency entry in experiment [1], in [14], in experiment [10], in [5], in experiment [11] and in [12] was “inactive” in each case. For the same compound, the Potency entry in experiment [6] and in [7] was “inactive” throughout. Also, the Potency in [2] is 804 nM (active) and 3.44 µM (active); in experiment [15], 2.27 µM (active) and 4.86 µM (active); in [3], 54.9 µM (active).
In the case of `O=c1[nH]c2ccc(S(=O)CCN3CCC(Cc4ccc(F)cc4)CC3)cc2o1` (configuration not stated), the Potency result in experiment [1], in [3], in experiment [14], in experiment [10], in experiment [5] and in [11] was “inactive” throughout. In [7], the Potency result was “inactive”. In addition, the Potency in experiment [2] is 4.33 µM (active); in experiment [15] it was 6.86 µM (active); in [12] it was 12.2 µM (active). Also, the result in experiment [9] was inactive.
For the compound `CNCCCC1c2ccccc2C=Cc2ccccc21`, the Potency result in experiment [1], in experiment [3], in [10], in experiment [5], in [11] and in [12] was “inactive” throughout. Also, the Potency entry in [6] and in [7] was “inactive” each time. In addition, the Potency in [2] was 12.7 µM (active); in experiment [15], 11.4 µM (active); in [4], 4.52 µM (active); in experiment [16], 11.4 µM (active).
As for `O=C(CCCCCCCCC#CI)Oc1ccccc1`, the Potency result in experiment [1], in [2], in experiment [3], in experiment [17], in [18] and in [8] was “inactive” each time. For the same compound, the Potency entry in [4], in [6] and in [7] was “inactive” in each case. The call in experiment [9] was inactive.
For `CC(C)CCCCCCOC(=O)CCCCC(=O)OCCCCCCC(C)C`, the Potency result in [1], in experiment [15], in experiment [3], in experiment [14], in experiment [16] and in [10] was “inactive” in each case. Further, the Potency entry in experiment [5], in [11], in experiment [12], in [6] and in experiment [7] was “inactive” in each case. Besides, in experiment [2], the Potency is 30.6 µM (active). In [9], the call was inactive.
As to `O=C(OCCOCCO)c1ccccc1Nc1cccc(C(F)(F)F)c1`, the Potency entry in experiment [1], in experiment [2], in experiment [3], in experiment [14], in experiment [16] and in [10] was “inactive” throughout. For the same compound, the Potency entry in [5], in [11], in [12], in experiment [13], in experiment [6] and in experiment [7] was “inactive” each time. In addition, the call in experiment [9] was inactive.
As for `CC(C)(C)C(=O)C(Oc1ccc(Cl)cc1)n1ccnc1` (configuration not stated), the Potency entry in experiment [1], in experiment [16], in experiment [10], in experiment [5], in experiment [11] and in experiment [12] was “inactive” each time. Moreover, in [6], the Potency result is “inactive”. Moreover, the Potency in experiment [2] was 26.6 µM (active); in [15], 21.1 µM (active); in [7] it was 11.9 µM (active). Besides, the outcome in experiment [9] was inactive.
As for `CO/N=C1\CN(c2nc3c(cc2F)c(=O)c(C(=O)O)cn3C2CC2)CC1CN` (configuration not stated), the Potency entry in experiment [1], in [2], in experiment [3], in experiment [14], in experiment [10] and in experiment [5] was “inactive” in each case. Also, the Potency result in experiment [11], in [12], in experiment [6] and in experiment [7] was “inactive” each time.
Regarding `CCCCC(CC)COC(=O)COc1ccc(Cl)cc1C` (configuration not stated), the Potency result in experiment [1], in experiment [3], in experiment [14], in [4], in [16] and in [10] was “inactive” throughout. In addition, the Potency result in [5], in [11], in [12], in experiment [6] and in experiment [7] was “inactive” each time. Moreover, the Potency in experiment [2] was 68.6 µM (active). Besides, in [9], the result was inactive.
Turning to `NC(=O)Nc1ccc(Cl)c(Cl)c1`, the Potency entry in experiment [1], in experiment [3], in experiment [14], in [5], in experiment [6] and in experiment [7] was “inactive” throughout. The Potency in [2] and in [15] was 60.9 µM (active) in each case. Besides, the compound was called inactive in experiment [9].
Turning to `C=CC(C)=CCC=C(C)C`, the Potency entry in experiment [1], in [2], in experiment [3], in experiment [14], in experiment [4] and in experiment [5] was “inactive” throughout. Moreover, the Potency result in experiment [6] and in experiment [7] was “inactive” in each case. The result in experiment [9] was inactive.
Consider `O=C(Nc1ccccc1)Nc1ccccc1`, for which the Potency result in [1], in experiment [14], in [10], in experiment [5], in experiment [11] and in [6] was “inactive” throughout. Besides, the Potency result in experiment [7] is “inactive”. Also, the Potency in experiment [2] is 48.8 µM (active); in experiment [12], 19.4 µM (active). For the same compound, the compound was called inactive in experiment [9].
Regarding `CCCCC(=O)O[C@]1(C(=O)CO)CC[C@H]2[C@@H]3CCC4=CC(=O)CC[C@]4(C)[C@H]3[C@@H](O)C[C@@]21C`, the Potency result in [1], in [2], in experiment [3], in experiment [14], in [4] and in experiment [16] was “inactive” throughout. Further, the Potency entry in experiment [5], in experiment [12], in experiment [6] and in experiment [7] was “inactive” each time. For the same compound, the call in experiment [9] was inactive.
`Brc1cc(-c2ccc(Br)c(Br)c2Br)cc(Br)c1Br`: the Potency result in experiment [1], in experiment [2], in [15], in experiment [3], in experiment [4] and in [5] was “inactive” throughout. Further, the Potency entry in experiment [11], in [12], in experiment [6] and in experiment [7] was “inactive” each time. Besides, in experiment [16], the Potency was 26.9 µM (active). Also, the outcome in [9] was inactive.
In the case of `Oc1cc(O)c(Cl)cc1Cl`, the Potency entry in [1], in [2], in experiment [15], in experiment [3], in experiment [14] and in experiment [5] was “inactive” throughout. Also, the Potency entry in experiment [11], in experiment [12], in experiment [13], in [6] and in [7] was “inactive” each time. Also, the result in [9] was inactive.
With `CN(C)C(=O)Nc1ccc(Oc2ccc(Cl)cc2)cc1`, the Potency result in experiment [1], in [4] and in experiment [5] was “inactive” throughout. The Potency in experiment [2] was 24.3 µM (active); in experiment [15], 15.4 µM (active); in experiment [16], 54.5 µM (active). Further, in experiment [9], the compound was called inactive.
